Among the data in PubChem BioAssay are composite z-score and z-score values, retold here.

Activity calls are given as the source filed them.

For test [1], the system named is PRMT1 (protein arginine N-methyltransferase 1). Briefly: small molecules binding arginine methyltransferase PRMT1 – biochemical, small-molecule microarray, 635 nm fluorescence, primary screen (AID 1088).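 Also: binding of Prmt1 protein to compounds spotted on small-molecule microarray slides.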 The following applies: higher = more signal.
Test [2] is described as follows: growth effects on S. cerevisiae YJM789 – YJM789 clinical isolate, OD600, 24 h, basal, primary screen (AID 1089).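 Also: growth of clinical yeast isolate S. cerevisiae YJM 789 seeded 1000 cells per well; test concentration not given here.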 The following applies: higher = more signal, called active from +8 up or from −8 down.
Test [3] is described as follows: S. pombe growth modifiers, basal conditions – strain 972, OD600, 24 h, no modulator, primary screen (AID 1090).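 Also: basal condition with compound alone and no growth modifier present; test concentration not given here.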 The following applies: S. pombe 972 growth, higher = more signal, called active from +8 up or from −8 down.
Test [4] is described as follows: budding yeast growth modifiers under rapamycin – strain BY4716, OD600, 96 h, primary screen (AID 1091). Also: test concentration not given here. The conditions noted are these: S. cerevisiae BY4716 + rapamycin, higher = more signal, called active from +8 up or from −8 down.
The target in test [5] is Torsin-1A-interacting protein 2 (Homo sapiens) (UniProt Q8NFQ8). In words: small molecules binding lysate-expressed LULL1 – cell lysate, human LULL1 lysate, 635/667 nm fluorescence, primary screen (AID 1092).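 Also: probe is lysate of COS7 cells overexpressing human LULL1; score merges per-feature 667 nm fluorescence with signal-to-noise.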 The following applies: small-molecule microarray, hLULL1 lysate binding, 635 nm fluorescence; higher = more signal.
Torsin-1A-interacting protein 2 (Homo sapiens), sequence (Q8NFQ8 whole entry, looked up): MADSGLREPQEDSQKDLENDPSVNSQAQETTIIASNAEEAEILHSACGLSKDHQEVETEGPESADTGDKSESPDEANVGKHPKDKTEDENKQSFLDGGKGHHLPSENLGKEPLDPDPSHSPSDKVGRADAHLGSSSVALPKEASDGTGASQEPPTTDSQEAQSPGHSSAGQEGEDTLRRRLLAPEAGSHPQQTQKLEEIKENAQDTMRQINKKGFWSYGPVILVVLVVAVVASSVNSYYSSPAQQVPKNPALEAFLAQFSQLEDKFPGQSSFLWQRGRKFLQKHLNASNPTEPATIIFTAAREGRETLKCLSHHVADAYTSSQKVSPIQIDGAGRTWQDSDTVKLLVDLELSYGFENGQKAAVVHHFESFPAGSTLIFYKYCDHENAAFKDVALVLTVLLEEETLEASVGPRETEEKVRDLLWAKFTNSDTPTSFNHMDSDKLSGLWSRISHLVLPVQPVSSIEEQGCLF
The nature of test [6]: optical density change of DRC41 E. coli – strain DRC41, OD650, 24 h, E. coli filamentation project, primary screen (AID 1093).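 Also: MC1000 strain lacking acrAB efflux and sulA so SOS filamentation is blocked; test concentration not given here.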 The following applies: E. coli DRC41 growth, higher = more signal, called active from +8 up or from −8 down.
A short description of test [7]: probe aLefty2 binding to arrayed compounds – biochemical, biotinylated probe, 635/667 nm fluorescence, primary screen (AID 1094).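 Also: score merges spot fluorescence near 667 nm with spot signal-to-noise ratio.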 The conditions noted are these: small-molecule microarray, higher = more signal.
Test [8] has as its system Noggin (protein binding on small-molecule microarray). In words: small molecules binding Noggin protein – biochemical, 635/667 nm fluorescence, primary screen (AID 1095).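 Also: score merges 667 nm feature fluorescence with signal to noise over triplicate slides.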 The conditions noted are these: 635 nm fluorescence, higher = more signal.
In test [9] the target is Neurogenic locus notch homolog protein 3 (Homo sapiens) (UniProt Q9UM47). Briefly: small molecules binding NOTCH3 protein – biochemical, 635/667 nm fluorescence, primary screen (AID 1096). The following applies: small-molecule microarray, 635 nm fluorescence, higher = more signal.
Neurogenic locus notch homolog protein 3 (Homo sapiens), sequence (Q9UM47 whole entry, looked up): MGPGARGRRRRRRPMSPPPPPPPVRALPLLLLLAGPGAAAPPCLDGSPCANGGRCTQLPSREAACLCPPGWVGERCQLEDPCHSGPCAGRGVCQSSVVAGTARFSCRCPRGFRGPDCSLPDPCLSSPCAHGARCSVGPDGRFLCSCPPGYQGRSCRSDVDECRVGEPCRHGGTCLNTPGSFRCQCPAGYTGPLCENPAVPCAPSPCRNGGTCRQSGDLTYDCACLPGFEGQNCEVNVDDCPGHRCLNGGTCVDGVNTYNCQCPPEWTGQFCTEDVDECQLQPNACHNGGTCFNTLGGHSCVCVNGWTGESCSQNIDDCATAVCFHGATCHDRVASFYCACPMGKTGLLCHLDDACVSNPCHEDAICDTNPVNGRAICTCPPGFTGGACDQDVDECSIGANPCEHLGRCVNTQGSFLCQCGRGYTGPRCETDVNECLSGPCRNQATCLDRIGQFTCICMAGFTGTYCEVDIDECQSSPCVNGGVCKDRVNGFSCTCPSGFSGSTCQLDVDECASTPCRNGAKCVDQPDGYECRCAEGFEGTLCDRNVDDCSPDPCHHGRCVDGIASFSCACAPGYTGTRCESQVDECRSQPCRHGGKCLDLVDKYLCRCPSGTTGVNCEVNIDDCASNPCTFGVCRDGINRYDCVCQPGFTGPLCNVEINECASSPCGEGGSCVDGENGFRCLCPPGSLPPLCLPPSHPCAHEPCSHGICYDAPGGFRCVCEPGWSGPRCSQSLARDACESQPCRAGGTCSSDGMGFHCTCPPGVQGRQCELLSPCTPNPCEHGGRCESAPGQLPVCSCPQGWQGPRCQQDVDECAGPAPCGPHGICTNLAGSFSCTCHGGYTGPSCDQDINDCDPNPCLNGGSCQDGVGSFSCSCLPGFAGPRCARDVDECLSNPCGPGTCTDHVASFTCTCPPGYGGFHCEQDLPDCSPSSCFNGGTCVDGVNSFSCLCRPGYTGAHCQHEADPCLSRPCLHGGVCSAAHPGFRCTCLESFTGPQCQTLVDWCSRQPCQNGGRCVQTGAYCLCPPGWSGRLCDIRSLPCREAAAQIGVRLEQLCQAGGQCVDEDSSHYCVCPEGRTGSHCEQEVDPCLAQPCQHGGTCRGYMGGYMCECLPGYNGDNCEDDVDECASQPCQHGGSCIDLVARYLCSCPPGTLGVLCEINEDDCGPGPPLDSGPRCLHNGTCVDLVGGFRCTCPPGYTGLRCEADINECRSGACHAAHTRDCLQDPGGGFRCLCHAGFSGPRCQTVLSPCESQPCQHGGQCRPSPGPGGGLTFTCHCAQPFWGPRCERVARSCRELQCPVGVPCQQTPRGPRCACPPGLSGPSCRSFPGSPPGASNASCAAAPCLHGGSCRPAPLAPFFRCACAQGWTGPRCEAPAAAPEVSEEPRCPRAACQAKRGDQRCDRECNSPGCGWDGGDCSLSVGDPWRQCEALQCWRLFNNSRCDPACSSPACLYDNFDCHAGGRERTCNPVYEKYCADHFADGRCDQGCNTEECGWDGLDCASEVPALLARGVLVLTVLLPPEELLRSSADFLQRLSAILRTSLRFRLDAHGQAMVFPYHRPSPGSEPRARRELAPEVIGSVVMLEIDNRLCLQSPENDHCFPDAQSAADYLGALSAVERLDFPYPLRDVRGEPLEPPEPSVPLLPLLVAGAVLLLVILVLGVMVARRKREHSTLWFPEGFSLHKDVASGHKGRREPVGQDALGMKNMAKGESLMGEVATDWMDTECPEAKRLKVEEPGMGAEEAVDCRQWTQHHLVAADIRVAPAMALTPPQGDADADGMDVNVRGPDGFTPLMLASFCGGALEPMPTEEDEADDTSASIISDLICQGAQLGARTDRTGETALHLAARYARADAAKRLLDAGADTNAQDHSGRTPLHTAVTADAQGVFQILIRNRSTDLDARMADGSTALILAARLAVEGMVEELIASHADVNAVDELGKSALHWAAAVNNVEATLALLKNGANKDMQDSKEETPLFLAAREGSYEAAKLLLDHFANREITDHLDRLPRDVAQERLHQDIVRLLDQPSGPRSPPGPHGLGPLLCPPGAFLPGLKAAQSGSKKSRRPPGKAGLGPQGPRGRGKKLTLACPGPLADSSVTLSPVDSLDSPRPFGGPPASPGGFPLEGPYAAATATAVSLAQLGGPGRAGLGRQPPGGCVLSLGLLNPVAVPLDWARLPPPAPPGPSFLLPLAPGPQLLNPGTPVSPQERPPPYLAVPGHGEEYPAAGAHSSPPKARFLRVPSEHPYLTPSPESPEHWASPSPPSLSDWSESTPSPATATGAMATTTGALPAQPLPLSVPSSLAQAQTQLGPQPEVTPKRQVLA
Test [10] in a line: probe aEGFR binding to arrayed compounds – biochemical, biotinylated probe, 635/667 nm fluorescence, primary screen (AID 1097).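 Also: probe is a biotinylated anti-EGFR antibody binding compounds printed on slides; score combines fluorescence near 667 nm and signal to noise of each spot.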 The conditions noted are these: small-molecule microarray, higher = more signal.
The subject of test [11] is Plasmodium falciparum Sir2 (PF13_0152, Sir2A). In words: Plasmodium falciparum Sir2A binding compounds – biochemical, small-molecule microarray, 635 nm fluorescence, primary screen (AID 1098).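 Also: score merges spot fluorescence intensity with its signal-to-noise ratio.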 The conditions noted are these: fluorescence 635 nm, higher = more signal.
Test [12] is described as follows: probe aDKK1 binding to arrayed compounds – biochemical, biotinylated probe, 635/667 nm fluorescence, primary screen (AID 1099).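 Also: score merges 667nm spot fluorescence with signal to noise across triplicate slides; reference of the scale not given here.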 The following applies: small-molecule microarray, higher = more signal.
The nature of test [13]: probe aCHRDL2 binding to arrayed compounds – biochemical, biotinylated probe, 635/667 nm fluorescence, primary screen (AID 1100). The following applies: small-molecule microarray, higher = more signal.
Test [14] is described as follows: change in splice reporter luminescence, either direction, cell-based, HEK293, spliceosome inhibition project, primary screen (AID 1101).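 Also: HEK293 cells carrying a splicing-competent luciferase reporter gene; test concentration not given here.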 The following applies: HEK293 splicing luciferase reporter, 24 h, higher = more signal, called active from +8 up or from −8 down. On the technique in general: A reporter such as luciferase makes a cellular process visible.
The target in test [15] is Fibroblast growth factor 10 (Homo sapiens) (UniProt O15520). Briefly: compounds binding fibroblast growth factor 10 – biochemical, small-molecule microarray, 635 nm fluorescence, primary screen (AID 1102). The conditions noted are these: FGF10 binding, fluorescence 635 nm, higher = more signal.
Fibroblast growth factor 10 (Homo sapiens), sequence (O15520 whole entry, looked up): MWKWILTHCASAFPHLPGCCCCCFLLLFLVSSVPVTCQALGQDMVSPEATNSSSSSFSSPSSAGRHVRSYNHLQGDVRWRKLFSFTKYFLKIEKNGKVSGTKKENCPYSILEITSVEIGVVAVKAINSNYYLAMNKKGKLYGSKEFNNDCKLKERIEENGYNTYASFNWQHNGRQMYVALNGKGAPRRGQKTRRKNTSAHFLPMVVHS
Test [16] deals with glycogen synthase kinase-3 (GSK3A per assay name; protocol says GSK3B). Briefly: compounds binding glycogen synthase kinase-3 – biochemical, small-molecule microarray, 635 nm fluorescence, GSK3A, primary screen (AID 1103). Also: the record names both GSK3A and GSK3B. The conditions noted are these: fluorescence 635 nm, higher = more signal.
The target of test [17] is Epidermal growth factor receptor (Homo sapiens) (UniProt P00533). Briefly: compounds binding epidermal growth factor receptor – biochemical, small-molecule microarray, 635 nm fluorescence, primary screen (AID 1104).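 Also: score merges 667 nm emission intensity with spot signal to noise over triplicate slides.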 The following applies: EGFR binding, higher = more signal.
Epidermal growth factor receptor (Homo sapiens), sequence (P00533 whole entry, looked up): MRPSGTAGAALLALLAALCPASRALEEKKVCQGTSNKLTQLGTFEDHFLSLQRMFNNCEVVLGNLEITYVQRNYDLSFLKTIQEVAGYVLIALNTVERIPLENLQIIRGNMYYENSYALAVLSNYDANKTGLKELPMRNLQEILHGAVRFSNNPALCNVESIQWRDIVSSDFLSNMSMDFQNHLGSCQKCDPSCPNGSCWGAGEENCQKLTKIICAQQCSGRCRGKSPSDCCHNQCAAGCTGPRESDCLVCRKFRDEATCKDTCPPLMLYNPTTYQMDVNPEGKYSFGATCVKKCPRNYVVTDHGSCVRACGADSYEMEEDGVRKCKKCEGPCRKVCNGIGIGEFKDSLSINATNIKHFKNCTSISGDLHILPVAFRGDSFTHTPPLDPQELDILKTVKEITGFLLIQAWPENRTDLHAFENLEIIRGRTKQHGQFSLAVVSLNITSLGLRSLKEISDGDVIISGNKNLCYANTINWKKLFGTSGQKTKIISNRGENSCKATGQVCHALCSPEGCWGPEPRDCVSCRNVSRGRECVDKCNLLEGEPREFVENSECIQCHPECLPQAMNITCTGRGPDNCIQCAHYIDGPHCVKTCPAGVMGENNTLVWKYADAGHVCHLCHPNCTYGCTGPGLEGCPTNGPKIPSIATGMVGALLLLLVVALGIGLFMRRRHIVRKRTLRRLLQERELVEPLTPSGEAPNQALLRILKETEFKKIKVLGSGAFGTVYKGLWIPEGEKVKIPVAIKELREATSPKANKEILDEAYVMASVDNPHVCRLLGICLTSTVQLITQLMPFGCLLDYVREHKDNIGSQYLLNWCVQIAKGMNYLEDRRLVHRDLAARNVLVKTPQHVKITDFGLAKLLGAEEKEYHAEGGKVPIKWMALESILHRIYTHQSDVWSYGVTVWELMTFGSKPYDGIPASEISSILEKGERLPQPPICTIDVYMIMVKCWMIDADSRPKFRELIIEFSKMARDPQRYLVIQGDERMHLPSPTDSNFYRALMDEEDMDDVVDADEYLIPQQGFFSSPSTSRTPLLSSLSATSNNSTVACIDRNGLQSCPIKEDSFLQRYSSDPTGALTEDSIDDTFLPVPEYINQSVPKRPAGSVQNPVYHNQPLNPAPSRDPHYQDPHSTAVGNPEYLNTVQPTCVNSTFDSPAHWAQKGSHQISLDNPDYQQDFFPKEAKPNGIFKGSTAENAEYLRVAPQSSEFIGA
Test [18] deals with Follistatin-related protein 3 (Homo sapiens) (UniProt O95633). In words: compounds binding follistatin-related protein 3 – biochemical, small-molecule microarray, 635 nm fluorescence, primary screen (AID 1105).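 Also: score merges emission near 667 nm and signal to noise per printed spot across three slides.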 The conditions noted are these: FSTL3 binding, higher = more signal.
Follistatin-related protein 3 (Homo sapiens), sequence (O95633 whole entry, looked up): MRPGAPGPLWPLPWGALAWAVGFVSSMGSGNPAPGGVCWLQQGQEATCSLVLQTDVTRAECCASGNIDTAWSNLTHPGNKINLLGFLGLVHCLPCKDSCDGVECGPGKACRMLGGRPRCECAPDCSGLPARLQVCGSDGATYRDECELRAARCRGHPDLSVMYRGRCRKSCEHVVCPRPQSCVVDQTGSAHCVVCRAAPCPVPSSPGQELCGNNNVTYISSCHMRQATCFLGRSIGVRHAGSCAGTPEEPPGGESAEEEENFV
The target in test [19] is Dickkopf-related protein 1 (Homo sapiens) (UniProt O94907). In words: small molecules binding DKK1 protein – biochemical, small-molecule microarray, 635 nm fluorescence scan, primary screen (AID 1106).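 Also: score merges emission near 667 nm with signal to noise over three replicate slides.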 The following applies: higher = more signal.
Dickkopf-related protein 1 (Homo sapiens), sequence (O94907 whole entry, looked up): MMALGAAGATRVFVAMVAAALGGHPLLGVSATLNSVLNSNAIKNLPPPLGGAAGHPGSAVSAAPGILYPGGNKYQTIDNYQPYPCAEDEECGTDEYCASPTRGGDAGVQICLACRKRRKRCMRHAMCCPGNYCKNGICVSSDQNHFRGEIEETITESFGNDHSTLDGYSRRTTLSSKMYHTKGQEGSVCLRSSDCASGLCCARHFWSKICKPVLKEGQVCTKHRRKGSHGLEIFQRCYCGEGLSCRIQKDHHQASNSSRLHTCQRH
Test [20] concerns Inhibin beta A chain (activin A). In words: small molecules binding activin A – biochemical, small-molecule microarray, 635 nm fluorescence scan, primary screen (AID 1107).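 Also: mouse activin A protein probed at 4.33 µg/mL on printed slides; score merges bound-protein fluorescence near 667 nm with spot signal-to-noise.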 The following applies: INHBA, higher = more signal.

As to `CCOC(=O)C[C@H]1[C@H](OC(=O)c2ccc(C(=O)c3ccccc3)cc2)[C@@H](NC(=O)c2ccc(-c3ccccc3)cc2)c2cc(OCCCO)ccc2N1C(=O)Cc1ccc(OC)cc1`, the composite z-score was 0.845 in test [1]; 0.861 in test [5]; 0.259 in [7]; 0.601 in test [8]; 0.378 in test [9]; -0.0302 in test [10]. Also, the composite z-score in [11] was 0.0732; in test [12], 0.223; in test [13], 0.777; in [15] it was 0.0382; in test [16], 0.0652; in [17], -0.274. Besides, the composite z-score in [18] was 0.0472; in test [19], -0.537; in [20], 0.783. Moreover, the z-score was 0.233 (inactive) in test [2]; 0.838 (inactive) in test [3]; 0.876 (inactive) in test [4]; 0.24 (inactive) in test [6]; -0.213 (inactive) in test [14].
In the case of `C=CC[C@@H](OC(=O)Nc1ccc(SC)cc1)c1ccc(O)c(F)c1`, the composite z-score in test [1] was 0.803; in test [5], 0.724; in [7] it was 0.0276; in [8] it was 0.713; in [9] it was -0.0238; in [10], -0.105. The composite z-score in test [11] was 0.522; in test [12] it was 0.0488; in test [13], 0.404; in test [15], 0.214; in test [16], -0.0142; in test [17], -0.361. In addition, the composite z-score in [18] came to 0.155; in [19] it was 0.183; in test [20], 0.77. For the same molecule, the z-score in test [2] was -21.2 (active); in test [3], -19.9 (active); in test [4], -0.545 (inactive); in test [6], 1.81 (inactive); in [14], -1.79 (inactive).
Consider `NC(=O)[C@H]1[C@@H]2C(=O)O[C@@H](c3ccccc3)[C@@H](c3ccccc3)N2[C@@H](c2ccc(OCCO)cc2)[C@]12C(=O)Nc1ccc(C#CCCO)cc12`, for which the composite z-score in test [1] is 1.41; in test [5] it was 1.7; in test [7], -0.0636; in test [8], 0.425; in test [9], 0.164; in test [10], 0.0932. The composite z-score in [11] came to 0.912; in test [12], 0.313; in [13] it was 0.485; in test [15], 0.251; in [16], 0.608; in test [17], 0.189. In addition, the composite z-score in [18] is 0.255; in test [19] it was 0.24; in [20], 0.779. For the same molecule, the z-score in [2] is 1.62 (inactive); in test [3] it was 0.547 (inactive); in test [4] it was 3.63 (inactive); in [6], -0.595 (inactive); in test [14] it was 0.728 (inactive).
Turning to `COCC(=C=CC[C@H](O)c1ccccc1OCCO)C[C@H](O)c1ccccn1`, the composite z-score in test [1] was 1.14; in test [5], 3.35; in test [7], -0.138; in test [8], 0.808; in test [9], -0.0439; in test [10], 0.122. The composite z-score in test [11] was 0.34; in test [12], -0.201; in test [13], -0.0336; in [15] it was 0.207; in test [16], -0.115; in test [17] it was -0.299. The composite z-score was -0.114 in test [18], -0.0344 in [19] and 0.41 in test [20]. The z-score is 0.636 (inactive) in [2]; -0.422 (inactive) in [3]; -0.505 (inactive) in test [4]; 0.723 (inactive) in test [6]; 0.0209 (inactive) in test [14].
In the case of `C=CCC(OC(C)=O)[C@@H]1[C@@H](N(Cc2ccc(-c3cccc(C(F)(F)F)c3)o2)C(=O)Cc2ccc(OC)cc2)c2cc(OCCCO)ccc2N1C(=O)c1ccc(-c2ccccc2)cc1` (stereo not given in full), the composite z-score is 0.62 in test [1]; 0.442 in test [5]; -0.0436 in test [7]; -0.478 in test [8]; -0.449 in [9]; -0.146 in test [10]. In addition, the composite z-score in test [11] was -0.318; in test [12], -0.0755; in test [13] it was 0.541; in test [15], -0.165; in test [16], -0.522; in [17], -0.577. Besides, the composite z-score in test [18] is -0.119; in test [19] it was -0.434; in test [20], 1.39. The z-score was 0.282 (inactive) in test [2]; 0.297 (inactive) in test [3]; 0.322 (inactive) in [4]; -0.936 (inactive) in test [6]; -1.13 (inactive) in test [14].
